Source: PubChem BioAssay AID686978 (National Center for Advancing Translational Sciences (NCATS), 2013)
Values joined by “and” are separate entries in the source; they are usually repeats but may differ in a detail not shown here. Identical values can stand only once. Hit rate of the full screen: of about 420,000 compounds, about 64,000 (15%) were called active. Inconclusive results (about 27%) are left out. Calls follow the shape of the dose curve; as a rule, active = well fitted inhibition curve with a large enough effect; inconclusive = small, poorly fitted or top-dose-only effect; inactive = flat fitted curve, though single readings scatter. These entries were drawn from the full list.

Test: qHTS for Inhibitors of human tyrosyl-DNA phosphodiesterase 1 (TDP1): qHTS in cells in absence of CPT; also: nearly all actives have a fitted effect of over 55% in size
Settings: DT40 Tdp1-/- hTDP1 cells, no CPT, ATP luminescence, 48 h; activity change, negative = growth inhibition: at 46.2 µM (top of the series)
In short: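 Seeded 400 DT40-hTDP1 cells/well (vehicle DMSO, no 20 nM CPT); pinned compounds; ≥48 hr at 37 °C; CellTiter-Glo luminescence as viability measure.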
% is scaled to controls: 0 for no effect and ±100 for the full control effect; potency is read from the fitted curve at half-maximal effect.

Compound | activity change, negative = growth inhibition | Potency
COc1ccc(Cl)cc1C(=O)OCC(=O)NCc1cccs1 | 22.9% (inactive) | 
COc1ccc(S(=O)(=O)N(C)C[C@@H]2Oc3ccc(NS(=O)(=O)c4cn(C)cn4)cc3C(=O)N([C@@H](C)CO)C[C@@H]2C)cc1 | 2.75% (inactive) | 
CC(C)NC(=O)N1CCN(c2ccncc2S(=O)(=O)N2CCCCC2)CC1 | 12.7% (inactive) | 
CC(=O)Nc1ccc(N2C(=O)CCC2=O)cc1C | -6.41% (inactive) | 
O=C(c1ccc(N2CCCC2=O)cc1)N1CCN(c2ccc(C(F)(F)F)cc2[N+](=O)[O-])CC1 |  | 2.31 µM (active)
CCOc1c(Nc2cccc(Cl)c2)c(=O)c1=O | -14.5% (inactive) | 
COCCN(CCOC)S(=O)(=O)c1ccc(/C(O)=C(\C#N)c2nc3ccccc3[nH]2)cc1 | -28% (inactive) | 
CCC(C)CCN1CCN=C1N(C)C (stereo unspecified) | -17.4% (inactive) | 
Cn1c(SCc2nc3ccccc3s2)nnc1-c1ccc2c(c1)OCO2 | -5.86% (inactive) | 
CC1C(=O)Nc2ccc(S(=O)(=O)N3CCN(c4ccccc4F)CC3)cc2NC1=O (stereo unspecified) |  | 20.6 µM (active)
Cn1c2c(c(=O)n(C)c1=O)CN(Cc1ccco1)CN2 | 4.5% (inactive) | 
CCN(CC)c1nc(-c2ccccc2)cc(C(F)(F)F)c1C#N | -7.9% (inactive) | 
Cc1cccc(N2CCN(S(=O)(=O)c3ccc(-c4cc(C)no4)s3)CC2C)c1 (stereo unspecified) | 21.2% (inactive) | 
CCOc1ccc(N2CC(c3nc4ccccc4n3CCOc3ccc(OC)cc3)CC2=O)cc1 (stereo unspecified) |  | 23.1 µM (active)
Cc1cccc(NC(=O)COC(=O)c2ccccc2OCc2cccc(Br)c2)c1 |  | 22.4 µM (active)
O=[N+]([O-])c1cccc(S(=O)(=O)NCc2ccccn2)c1 | -0.0361% (inactive) | 
CC(O)c1nc2c(c(=O)n(C)c(=O)n2C)n1C (stereo unspecified) | 1.38% (inactive) | 
CC(C)C1=CC2=CC[C@H]3[C@](C)(C(=O)O)CCC[C@]3(C)C2CC1 (stereo partly specified) | 3.41% [at 9.04 µM] (inactive) | 
O=C(Nc1ccccc1)c1ccc(NC(=O)c2cccs2)cc1 | 2.02% (inactive) | 
CCC(C)[C@H](NC(=O)N1c2ccccc2NC(=O)[C@@H]1C(C)C)C(=O)N[C@@H](Cc1ccccc1)C(=O)O (stereo partly specified) | -4.99% (inactive) | 
CC(C)C(NC(=O)c1cccc(S(=O)(=O)N2CCOCC2)c1)C(=O)NCCc1ccccn1 (stereo unspecified) | -8.62% (inactive) | 
CCc1ccc(NC(=O)C(C)OC(=O)/C=C/c2cccc([N+](=O)[O-])c2)cc1 (stereo unspecified) | 7.8% (inactive) | 
COc1cccc(CNCc2ccc3c(c2)OCO3)c1 | -23.4% (inactive) | 
COc1ccccc1NS(=O)(=O)c1ccc(C)c(C(=O)NCC(c2ccco2)N(C)C)c1 (stereo unspecified) | 6.61% (inactive) | 
Cc1cc(C)cc(NS(=O)(=O)c2ccc3[nH]cc(C(=O)N4CCCCC4)c(=O)c3c2)c1 | -20% (inactive) | 
FC(F)(F)c1ccccc1-c1cc(NCc2ccccc2)ncn1 |  | 9.2 µM (active)

Compound | activity change, negative = growth inhibition | Potency
CCN(CC)S(=O)(=O)c1cc(C(=O)Nc2ccccn2)ccc1C | -24.1% (inactive) | 
Cn1nccc1C(=O)NCC1CCC2(CCN(Cc3c(O)ccc4ccccc34)CC2)O1 (stereo unspecified) | -21.7% (inactive) | 
COc1cc(CCC(=O)OCC(=O)Nc2cccc(S(N)(=O)=O)c2)cc(OC)c1OC | -0.764% (inactive) | 
Cc1nc(Cl)cc(N/N=C/c2ccccc2)n1 | -0.294% (inactive) | 
Cc1cc(N/N=C/c2ccccc2F)c2ccccc2n1 | -12.4% (inactive) | 
COC(=O)[C@]12CCCCC=C1N(Cc1ccco1)C(=O)[C@H](CC(=O)NCCCCc1ccccc1)C2 |  | 16.4 µM (active)
O=C(Cn1nnc(N2CCCCC2)n1)c1ccc(Cl)c(Cl)c1 | -10.8% (inactive) | 
O=C(NCc1ccccn1)c1c(O)c2c([nH]c1=O)CCCC2 | -7.3% (inactive) | 
O=C(CSc1nnnn1-c1ccccc1)NCc1ccco1 | -4.79% (inactive) | 
O=C(Cn1c(-c2ccccn2)nc2ccccc21)NCCN1CCOCC1 | -13.9% (inactive) | 
CCOC(=O)C1(CC2CCCCO2)CCN(Cc2nc(-c3cccs3)oc2C)CC1 (stereo unspecified) |  | 16.4 µM (active)
O=C(O)C(=Cc1ccc([N+](=O)[O-])cc1)CCc1ccccc1 | -10.6% (inactive) | 
CCNC(=O)N1CCCC(C(=O)c2ccc(-c3ccccc3)cc2)C1 (stereo unspecified) |  | 9.2 µM (active)
CCCNC(=O)C1(C)CCN1C(=O)Cc1ccc(-c2ccccc2)cc1 (stereo unspecified) |  | 9.2 µM (active)
Cc1ccc(NC(=O)NC(=O)CSc2nnc(-c3ccc(OC(F)F)cc3)n2N)c(C)c1 | 11.1% (inactive) | 
COC(=O)Cc1ccc(NC(=S)NCc2ccccc2)cc1 |  | inactive
COc1ccc(-c2nc(CCNC(=O)c3ccc(Br)o3)cs2)cc1 |  | 20.6 µM (active) and 18.4 µM (active)
COc1cccc(Nc2nc3ccccc3c3nncn23)c1 |  | 25.9 µM (active)
NC(=O)C1CCN(C(=O)/C(=C/c2ccco2)NC(=O)c2ccccc2)CC1 | 2.41% (inactive) | 
Cc1c(Br)c([N+](=O)[O-])nn1CC(=O)N1CCN(Cc2ccccc2)CC1 | 2.31% (inactive) | 
O=C(NC(=S)NC1CCS(=O)(=O)C1)c1cccc([N+](=O)[O-])c1 (stereo unspecified) | 41.6% (inactive) | 
NCC(=O)c1cccc2ccc[n+]([O-])c12 | -0.678% (inactive) | 
O=C(CC1Oc2ccc(Cl)cc2NC1=O)NCc1ccccc1 (stereo unspecified) | -3.5% (inactive) | 
O=C(c1cnccn1)N1CCC2(CCCN(Cc3ccccc3)C2)CC1 | -1.1% (inactive) | 
COc1ccc(-c2nc(SCC(=O)N3CCOCC3)n[nH]2)cc1 | 9.09% (inactive) | 
